Reference: PubChem BioAssay (Tox21)
Values joined by “and” are separate entries in the source; they are usually repeats but may differ in a detail not shown here. Identical values can stand only once. Inconclusive results are not listed. A structure can be active in one record and inactive in another. Active and inactive are the calls of the source. Unless noted, the call rests on the fitted dose curve.

Columns and labels:
[1] = Nuclear factor erythroid 2-related factor 2/antioxidant responsive element (Nrf2/ARE) small molecule agonists: qHTS cell viability counter screen in human keratinocytes (AID 1919968; active means well fitted curve in the direction sought with a large enough effect in the repeat runs; an effect the other way counts as inactive or inconclusive; further: nearly all actives have a fitted effect of over 55% in size; further: potency means the concentration at half of the fitted maximal effect)
In short: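 Parallel cytotoxicity read: KeratinoSens HaCaT cells, compound treatment 23 h, viability by CellTiter-Fluor fluorescence 1 h post-reagent.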

[2] = Nuclear factor erythroid 2-related factor 2/antioxidant responsive element (Nrf2/ARE) small molecule agonists: luciferase reporter gene qHTS assay in human keratinocytes (AID 1919969); further: nearly all actives have a fitted effect of over 35% in size; further: potency means the concentration at half of the fitted maximal effect
[3] = biological target: Gonadotropin-releasing hormone receptor (Homo sapiens) (UniProt P30968); assay: Human gonadotropin-releasing hormone receptor (GnRHR) small molecule agonists, calcium flux assay in GnRHR-HEK293 cells (AID 1920063); further: nearly all actives have a fitted effect of over 35% in size
In short: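 Calcium flux, agonist mode, human GnRHR stably integrated in HEK293; dye 1 h at 37 C before compound; Ex/Em=480/540 kinetic read, 3 min; 15 concentrations, triplicate.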

[4] = biological target: KiSS-1 receptor (Homo sapiens) (UniProt Q969F8); assay: Human kisspeptin (KISS1R) small molecule agonists, calcium flux assay in KISS1R-HEK293 cells (AID 1920064; active means well fitted curve in the direction sought with a large enough effect in the repeat runs; an effect the other way counts as inactive or inconclusive)
In short: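 Triplicate 15-concentration series were applied to dye-loaded human KISS1R HEK293 cells, and agonist-evoked calcium fluorescence was captured for 3 min.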

[5] = G protein-coupled receptor (GPCR) small molecule agonists, calcium flux assay: HEK293 wild type cell line counter screen (AID 1920065)
In short: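 Non-specific calcium responders were flagged by adding DMSO-dissolved compounds to dye-loaded cells and reading 480/540 nm fluorescence each second for 3 min; ATP served as positive control.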

[6] = p53 small molecule agonists, cell-based qHTS assay with human liver microsomes: qHTS cell viability counter screen (AID 1963579); further: nearly all actives have a fitted effect of over 45% in size; further: potency means the concentration at half of the fitted maximal effect
In short: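 Cytotoxicity counter screen: p53RE-bla, 4,000 cells/well; 5 h settle, 37 C/5% CO2; cpd + HLM 0.5 mg/mL + NADPH 0.5 mg/mL (final); 16 h, 37 C; CellTiter-Glo, 30 min RT, luminescence.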

[7] = p53 small molecule agonists, cell-based qHTS assay: qHTS cell viability counter screen (AID 1963581); further: nearly all actives have a fitted effect of over 45% in size; further: potency means the concentration at half of the fitted maximal effect
In short: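 Multiplexed with the reporter read, a CellTiter-Glo step (30 min, room temperature) gauges ATP-based viability of HCT-116 p53RE-bla cells after 16 h compound incubation at 37 C.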

[8] = p53 small molecule agonists, cell-based qHTS assay (AID 1963582; active means well fitted activation curve with a large enough effect in the signal ratio in the repeat runs, not every such curve was filed as active; the % refers to the signal ratio)
In short: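 Beta-lactamase reporter cells (p53RE-bla) treated with compounds for 16 h at 37 C; FRET substrate, 2 h, room temperature; fluorescence intensity.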

[9] = biological target: 5-hydroxytryptamine receptor 2A (Homo sapiens) (UniProt P28223); assay: 5-hydroxytryptamine receptor 2A (HTR2A) small molecule antagonists, cell-based qHTS assay (AID 1963586); further: nearly all actives have a fitted effect of over 45% in size
In short: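 CHO cells stably expressing human HTR2A were plated for 18 h at 37 C, then loaded with calcium dye for 1 h. Compounds were preincubated 5 min at room temperature before DOI (4 nM solution) was added. Kinetic fluorescence was read for 3 min.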

[10] = biological target: 5-hydroxytryptamine receptor 2A (Homo sapiens) (UniProt P28223); assay: 5-hydroxytryptamine receptor 2A (HTR2A) small molecule agonists, cell-based qHTS assay (AID 1963587); further: nearly all actives have a fitted effect of over 30% in size
In short: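 Kinetic calcium-flux fluorescence (2 min, 1 sec intervals) after compound addition in agonist mode. HTR2A-CHO cells were cultured 18 h, then dye-loaded 1 h at 37 C.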

[11] = biological target: Muscarinic acetylcholine receptor M1 (Homo sapiens) (UniProt P11229); assay: Cholinergic receptor muscarinic 1 (CHRM1) small molecule antagonists, cell-based qHTS assay (AID 1963588); further: nearly all actives have a fitted effect of over 40% in size
In short: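 Compounds were tested at 15 concentrations in three independent runs. Dye-loaded CHRM1-CHO cells were exposed 5 min at room temperature before stimulation by acetylcholine added at 50nM. Intracellular calcium was read kinetically on FDSS for 3 min.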

[12] = biological target: Muscarinic acetylcholine receptor M1 (Homo sapiens) (UniProt P11229); assay: Cholinergic receptor muscarinic 1 (CHRM1) small molecule agonists, cell-based qHTS assay (AID 1963589); further: nearly all actives have a fitted effect of over 35% in size
In short: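 qHTS, 15-point titration, 3 independent runs: compounds pin-transferred onto dye-loaded CHRM1-CHO cells (human M1), calcium fluorescence followed every second to detect agonism.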

[13] = biological target: Beta-2 adrenergic receptor (Homo sapiens) (UniProt P07550); assay: Adrenergic beta2 receptor (ADRB2) small molecule antagonists, cell-based qHTS assay (AID 1963592); further: series mostly up to about 92 µM; nearly all actives have a fitted effect of over 50% in size
In short: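 Assay format: CHO-ADRB2 cells, 18-20hr seeding at 37C/5% CO2, then compound plus 1nM isoproterenol agonist mix for 0.5hr RT. Homogeneous time-resolved fluorescence cAMP detection after 1hr, expressed as 665/615 nm ratio.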

[14] = biological target: D(2) dopamine receptor (Homo sapiens) (UniProt P14416); assay: Dopamine D2 receptor (DRD2) small molecule agonists, cell-based qHTS assay (AID 1963594); further: nearly all actives have a fitted effect of over 35% in size
In short: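 cAMP accumulation in DRD2-HEK293 cells measured by HTRF after 1 h detection; compounds added 10 min before NKH477 (200nM […]) forskolin-analogue stimulation, 30 min at room temperature, with Ro20-1724 present at 0.1 mM final.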

[15] = biological target: D(2) dopamine receptor (Homo sapiens) (UniProt P14416); assay: Dopamine D2 receptor (DRD2) small molecule antagonists, cell-based qHTS assay (AID 1963595; active means well fitted inhibition curve with a large enough effect in the signal ratio in the repeat runs, with a control signal flat; the % refers to the signal ratio; further: potency means the concentration at half of the fitted maximal effect)
In short: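 In this cell-based antagonist screen, compounds act for 10 min at room temperature before a 30 min challenge with 12 nM quinpirole and 200 nM NKH477. cAMP is quantified by HTRF competition in DRD2-HEK293 cells containing 0.1 mM Ro20-1724.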

[16] = cAMP Responsive Elements (CRE) small molecule agonists, cell-based qHTS assay (AID 1963590)
In short: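 Quantitative HTS for CRE agonists: HEK 293T CRE-bla cells, overnight plating, 3 h compound incubation at 37 C/5% CO2, then 2 h room-temperature LiveBLAzer B/G FRET substrate loading.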

[17] = cAMP Responsive Elements (CRE) small molecule antagonists, cell-based qHTS assay (AID 1963591; active means well fitted inhibition curve with a large enough effect in the signal ratio in the repeat runs, not every such curve was filed as active; the % refers to the signal ratio)
In short: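 Fluorescence intensity from cleaved LiveBLAzer B/G substrate (2 h, room temperature) quantified CRE-bla activity in HEK 293T cells exposed 3 h to compound with 0.25 uM final NKH477.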

[18] = biological target: Beta-2 adrenergic receptor (Homo sapiens) (UniProt P07550); assay: Adrenergic beta2 receptor (ADRB2) small molecule agonists, cell-based qHTS assay (AID 1963593);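 further: CHO cells stably overexpressing human ADRB2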
In short: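 CHO cells stably over-expressing ADRB2 were plated overnight at 37C, then dosed with compounds plus a stimulation mix containing 100uM IBMX and 25uM Ro-20-1724 for 0.5hr at room temperature. cAMP was measured by HTRF competition, 1hr.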

[19] = p53 small molecule agonists, cell-based qHTS assay with rat liver microsomes: qHTS cell viability counter screen (AID 1963580); further: nearly all actives have a fitted effect of over 45% in size
In short: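 Rat liver microsome (0.5 mg/mL final) and NADPH (0.5 mg/mL final) co-incubation with compounds for 16 h at 37 C on HCT-116 p53RE-bla cells; cytotoxicity taken from intracellular ATP luminescence.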

Measured: Potency

Sequence of KiSS-1 receptor (Homo sapiens) (Q969F8 whole entry, looked up): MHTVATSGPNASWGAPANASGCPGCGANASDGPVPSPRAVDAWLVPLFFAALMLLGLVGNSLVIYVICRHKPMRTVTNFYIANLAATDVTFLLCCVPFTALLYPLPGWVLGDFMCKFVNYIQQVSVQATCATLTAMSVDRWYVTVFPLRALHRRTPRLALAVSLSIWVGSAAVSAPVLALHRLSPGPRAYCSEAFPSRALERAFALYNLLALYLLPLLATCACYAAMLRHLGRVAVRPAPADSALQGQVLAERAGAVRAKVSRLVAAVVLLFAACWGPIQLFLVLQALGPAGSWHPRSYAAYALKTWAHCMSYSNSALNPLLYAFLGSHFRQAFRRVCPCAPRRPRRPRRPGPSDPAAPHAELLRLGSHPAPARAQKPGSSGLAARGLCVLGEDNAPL
Sequence of D(2) dopamine receptor (Homo sapiens) (P14416 whole entry, looked up): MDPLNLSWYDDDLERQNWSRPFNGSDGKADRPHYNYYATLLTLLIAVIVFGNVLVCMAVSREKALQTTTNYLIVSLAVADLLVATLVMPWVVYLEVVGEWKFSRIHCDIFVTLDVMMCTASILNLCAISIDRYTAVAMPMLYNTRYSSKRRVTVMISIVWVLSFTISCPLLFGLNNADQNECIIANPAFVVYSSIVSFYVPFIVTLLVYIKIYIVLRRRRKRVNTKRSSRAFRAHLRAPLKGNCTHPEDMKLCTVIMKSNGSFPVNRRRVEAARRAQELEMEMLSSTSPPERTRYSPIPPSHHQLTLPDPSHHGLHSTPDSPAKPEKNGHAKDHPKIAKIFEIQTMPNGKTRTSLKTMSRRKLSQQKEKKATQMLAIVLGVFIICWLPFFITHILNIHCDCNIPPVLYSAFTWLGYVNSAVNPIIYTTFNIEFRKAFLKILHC
Sequence of Muscarinic acetylcholine receptor M1 (Homo sapiens) (P11229 whole entry, looked up): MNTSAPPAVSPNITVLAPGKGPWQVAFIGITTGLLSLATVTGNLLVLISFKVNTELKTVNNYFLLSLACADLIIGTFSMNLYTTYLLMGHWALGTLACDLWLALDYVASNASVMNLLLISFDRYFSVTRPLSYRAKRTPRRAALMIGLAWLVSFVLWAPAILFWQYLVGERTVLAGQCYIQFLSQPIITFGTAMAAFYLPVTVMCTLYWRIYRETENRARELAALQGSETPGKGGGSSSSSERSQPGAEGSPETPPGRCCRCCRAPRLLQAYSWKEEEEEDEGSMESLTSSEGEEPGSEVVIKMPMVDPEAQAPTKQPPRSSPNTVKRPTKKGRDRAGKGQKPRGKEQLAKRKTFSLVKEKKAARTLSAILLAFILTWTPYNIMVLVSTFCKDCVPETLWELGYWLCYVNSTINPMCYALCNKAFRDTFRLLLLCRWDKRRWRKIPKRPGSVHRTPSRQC
Sequence of Beta-2 adrenergic receptor (Homo sapiens) (P07550 whole entry, looked up): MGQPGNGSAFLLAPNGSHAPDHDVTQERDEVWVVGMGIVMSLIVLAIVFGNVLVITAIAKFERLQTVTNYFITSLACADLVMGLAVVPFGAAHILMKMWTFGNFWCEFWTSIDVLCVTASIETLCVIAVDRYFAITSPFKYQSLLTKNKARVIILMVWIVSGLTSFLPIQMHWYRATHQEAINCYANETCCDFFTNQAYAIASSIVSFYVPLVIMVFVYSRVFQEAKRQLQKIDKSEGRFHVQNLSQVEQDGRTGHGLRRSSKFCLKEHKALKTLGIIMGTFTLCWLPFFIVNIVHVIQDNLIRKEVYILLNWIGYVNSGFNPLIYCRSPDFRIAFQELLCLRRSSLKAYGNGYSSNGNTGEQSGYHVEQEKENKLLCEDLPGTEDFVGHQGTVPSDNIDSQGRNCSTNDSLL
Sequence of Gonadotropin-releasing hormone receptor (Homo sapiens) (P30968 whole entry, looked up): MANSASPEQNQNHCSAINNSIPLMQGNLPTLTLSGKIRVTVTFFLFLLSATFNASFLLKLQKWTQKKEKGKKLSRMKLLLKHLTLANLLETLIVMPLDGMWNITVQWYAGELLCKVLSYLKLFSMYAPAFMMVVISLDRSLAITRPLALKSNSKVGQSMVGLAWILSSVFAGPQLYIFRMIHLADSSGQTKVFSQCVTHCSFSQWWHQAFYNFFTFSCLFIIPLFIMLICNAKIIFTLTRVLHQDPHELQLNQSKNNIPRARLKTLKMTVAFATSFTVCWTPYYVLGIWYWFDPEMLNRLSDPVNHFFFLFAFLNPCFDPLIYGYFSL
Sequence of 5-hydroxytryptamine receptor 2A (Homo sapiens) (P28223 whole entry, looked up): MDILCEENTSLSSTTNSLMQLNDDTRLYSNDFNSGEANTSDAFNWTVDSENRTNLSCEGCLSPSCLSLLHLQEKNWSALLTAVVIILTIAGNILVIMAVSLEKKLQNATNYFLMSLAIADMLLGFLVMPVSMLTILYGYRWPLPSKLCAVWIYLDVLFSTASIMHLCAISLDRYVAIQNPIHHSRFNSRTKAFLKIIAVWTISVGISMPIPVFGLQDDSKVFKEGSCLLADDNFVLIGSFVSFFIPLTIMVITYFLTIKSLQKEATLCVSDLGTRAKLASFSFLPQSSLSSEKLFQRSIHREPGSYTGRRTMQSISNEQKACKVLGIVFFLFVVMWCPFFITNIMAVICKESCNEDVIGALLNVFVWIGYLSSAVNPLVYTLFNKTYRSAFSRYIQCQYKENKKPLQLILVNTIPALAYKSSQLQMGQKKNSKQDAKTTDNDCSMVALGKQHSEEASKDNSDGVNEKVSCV

CCOP(=S)(OCC)Oc1ccc2c(C)c(Cl)c(=O)oc2c1
inactive and 10.6 µM (active): [2]
not listed: [16] | [17] | [18] | [19]
inactive: all other assays above

CC(=O)CC(c1ccc(Cl)cc1)c1c(O)c2ccccc2oc1=O (stereo not given)
not listed: [14] | [19]
inactive: all other assays above

CC(C)(c1ccccc1)c1ccc(O)c(C(C)(C)c2ccccc2)c1
inactive and 7.7 µM (active): [2]
inactive: [3] | [4] | [5] | [9] | [10] | [11] | [12] | [14]
40.4 µM (active) and inactive: [6]
active: [1] 13.6 µM and 30.6 µM | [7] 14.3 µM and 45.8 µM | [15] 54 µM

COP(N)(=O)SC (stereo not given)
inactive: all assays above

c1ccc(-c2ccccc2)cc1
inactive: all assays above

CC(C)(c1ccc(OCC2CO2)cc1)c1ccc(OCC2CO2)cc1 (stereo not given)
active: [1] 49.2 µM | [2] 27.7 µM and 27.3 µM
not listed: [8] | [17] | [18]
inactive: all other assays above

Cc1cccc(C#N)c1
not listed: [7] | [13] | [18]
inactive: all other assays above

CCOP(=S)(OCC)SCCSCC
not listed: [15] | [17]
inactive: all other assays above

CC(C)OS(C)(=O)=O
not listed: [16]
inactive: all other assays above

CC(=O)CCC(C)=O
not listed: [18]
inactive: all other assays above

COP(=S)(OC)Oc1cc(Cl)c(Cl)cc1Cl
active: [2] 68.1 µM
not listed: [15] | [17] | [18]
inactive: all other assays above

CNC(=O)Oc1cccc2ccccc12
not listed: [6] | [15] | [17] | [18]
inactive: all other assays above

O=c1ccc(=O)[nH][nH]1
inactive: all assays above

CCOS(=O)(=O)OCC
68.7 µM (active) and inactive: [2]
not listed: [18]
inactive: all other assays above

C/C(=N\NC(=O)Nc1cc(F)cc(F)c1)c1ncccc1C(=O)O
inactive: all assays above
